ChEMBL document CHEMBL4513146, “CO-ADD screening of Karazin Kharkiv National University (Ukraine) compounds”
Measured potencies and affinities stand elsewhere.

Assays:
Klebsiella pneumoniae = settings: Concentration 32 ug.mL-1;; ASSAY_TEST Inhibition of Bacterial Growth; detection method Absorption (OD600); MEDIA CAMHB; plate type 384well; NBS; CORNING #3640; time 18 hr
Candida albicans = settings: Concentration 32 ug.mL-1; ASSAY_TEST Inhibition of Fungal Growth; detection method Absorption (OD530)
Cryptococcus neoformans = settings: Concentration 32 ug.mL-1; ASSAY_TEST Inhibition of Fungal Growth; detection method Resazurin; Absorption (OD600-OD570); plate type 384well; NBS; CORNING #3640

| SMILES | Inhibition (Klebsiella pneumoniae) [%] | Inhibition (Candida albicans) [%] | Inhibition (Cryptococcus neoformans) [%] |
| --- | --- | --- | --- |
| COc1ccc(C)cc1NC(=O)CSc1nc2ccccc2n2cnnc12 | 9.24 | 2.39 | -3.58 |
| COc1ccc(C(=O)CSc2nnc3c(=O)n(-c4ccc(Br)cc4)ccn23)cc1 | 6.12 | 4.09 | -7.3 |
| O=C(Cn1nc2c(N3CCOCC3)nccn2c1=O)NCc1cccc(C(F)(F)F)c1 | 8.39 | 5.12 | -4.87 |
| CCOc1ccc(NC(=O)Cn2nc3c(Sc4ccc(C)cc4C)nccn3c2=O)cc1 | 3.27 | 6.36 | -11.66 |
| COC(=O)c1ccc(NC(=O)Cn2nc3ccc(Sc4ccc(C)cc4)nn3c2=O)cc1 | 13.07 | 2.46 | -10.13 |
| O=C(Cn1nc2c(SC3CCCCC3)nccn2c1=O)N1CCN(c2ccc(F)cc2)CC1 | 10.98 | 0.3 | -4.89 |
| Cc1cc2nn(CC(=O)Nc3ccc(F)cc3C)c(=O)n2c(Nc2ccc(F)cc2)n1 | 7.08 | 9.27 | -2.95 |
| O=C(Cn1nc2c(=O)n(-c3ccc(Br)cc3)ccn2c1=O)Nc1cc(F)ccc1F | 9.16 | 1.05 | -5.83 |
| CCOc1ccc(-n2ccn3c(SCC(=O)c4ccc(OC)cc4)nnc3c2=O)cc1 | 12.65 | 0.38 | -12.6 |
| O=c1c2nnc(-c3ccc([N+](=O)[O-])cc3)n2ccn1-c1ccc(F)c(F)c1 | 12.52 | 2.2 | -9.46 |
| O=C(Cn1nc2c(N3CCOCC3)nccn2c1=O)Nc1ccc(Br)cc1F | 9.99 | 1.73 | -5.04 |
| Cc1ccc(CN(c2ccc(C(C)C)cc2)S(=O)(=O)c2cccn3cnnc23)cc1 | 23.96 | 3.57 | -16.89 |
| Cc1cc(NC(=O)Cn2nc3ccc(SC(C)(C)C)nn3c2=O)ccc1Br | 5.26 | 32.86 | -21.27 |
| Cc1ccc(NC(=O)Cn2nc3ccc(SC(C)C)nn3c2=O)cc1F | 6.4 | 5.51 | -6.87 |
| COc1ccc(NC(=O)C(C)Sc2nnc3c(=O)n(-c4cccc(OC)c4)ccn23)cc1 (centres undefined) | 4.86 | -0.02 | -10.81 |
| CC(C)(C)Sc1ccc2nn(CC(=O)Nc3ccccc3Cl)c(=O)n2n1 | 9.71 | 5.29 | -25.66 |
| Cc1nnc2c(SCC(=O)N3CCN(c4ccccc4F)CC3)nc3ccccc3n12 | 10.03 | 8.32 | -3.27 |
| CC(C)Cc1ccc(S(=O)(=O)Nc2ccc3nncn3n2)cc1 | 8.3 | 1.38 | -3.84 |
| Cc1cccc(NC(=O)Cn2nc3c(Sc4ccccc4)nccn3c2=O)c1 | -4.33 | 0.01 | -4.87 |
| COc1ccc(NC(=O)CSc2nnc3c(=O)n(-c4ccccc4)ccn23)cc1OC | 12.94 | 3.46 | -16.1 |
| COC(=O)c1ccc(NC(=O)Cn2nc3c4cc(-c5ccc(OC)cc5)nn4ccn3c2=O)cc1 | 9.58 | 0.9 | -33.46 |
| Cc1ccc(NC(=O)Cn2nc3ccc(SC4CCCCC4)nn3c2=O)c(Cl)c1 | 12.19 | 5.14 | -13.64 |
| CCc1nnc2c(S(=O)(=O)N(Cc3cccc(F)c3)c3ccc(F)cc3)cccn12 | -0.41 | 1.06 | -2.23 |
| N#Cc1ccc(NC(=O)Cn2nc3c(SCc4ccc(Cl)cc4)nccn3c2=O)cc1 | 12.55 | 4.94 | -19.24 |
| O=C(Cn1nc2ccc(Sc3ccccc3)nn2c1=O)Nc1ccc(Cl)cc1 | 9.24 | 8.96 | -7.55 |
| COc1cccc(Sc2nc3ccccc3n3c(=O)n(CC(=O)Nc4ccccc4)nc23)c1 | 3.34 | 1.24 | -26.53 |
| CSc1cccc(NC(=O)Cn2nc3c(Sc4cccc(F)c4)nccn3c2=O)c1 | 0.95 | 3.02 | -2.39 |
| COc1ccc(-c2cc3c4nnc(SCC(=O)NCc5cccc(OC)c5OC)n4ccn3n2)cc1 | 6.86 | 0.88 | -15.85 |
